Experiments:
[1] = target: Platelet-derived growth factor receptor beta (Homo sapiens) (UniProt P09619); conditions: at 1 µM;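 also: each value is a mean percent inhibition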
[2] = target: Tyrosine-protein kinase FRK (Homo sapiens) (UniProt P42685); conditions: at 0.1 µM
[3] = target: Tyrosine-protein kinase FRK (Homo sapiens) (UniProt P42685); conditions: at 1 µM
[4] = target: Protein-tyrosine kinase 2-beta (Homo sapiens) (UniProt Q14289); conditions: at 0.1 µM
[5] = target: Protein-tyrosine kinase 2-beta (Homo sapiens) (UniProt Q14289); conditions: at 1 µM
[6] = target: Proto-oncogene tyrosine-protein kinase receptor Ret (Homo sapiens) (UniProt P07949); conditions: at 0.1 µM
Sequence of Proto-oncogene tyrosine-protein kinase receptor Ret (Homo sapiens) (P07949 whole entry): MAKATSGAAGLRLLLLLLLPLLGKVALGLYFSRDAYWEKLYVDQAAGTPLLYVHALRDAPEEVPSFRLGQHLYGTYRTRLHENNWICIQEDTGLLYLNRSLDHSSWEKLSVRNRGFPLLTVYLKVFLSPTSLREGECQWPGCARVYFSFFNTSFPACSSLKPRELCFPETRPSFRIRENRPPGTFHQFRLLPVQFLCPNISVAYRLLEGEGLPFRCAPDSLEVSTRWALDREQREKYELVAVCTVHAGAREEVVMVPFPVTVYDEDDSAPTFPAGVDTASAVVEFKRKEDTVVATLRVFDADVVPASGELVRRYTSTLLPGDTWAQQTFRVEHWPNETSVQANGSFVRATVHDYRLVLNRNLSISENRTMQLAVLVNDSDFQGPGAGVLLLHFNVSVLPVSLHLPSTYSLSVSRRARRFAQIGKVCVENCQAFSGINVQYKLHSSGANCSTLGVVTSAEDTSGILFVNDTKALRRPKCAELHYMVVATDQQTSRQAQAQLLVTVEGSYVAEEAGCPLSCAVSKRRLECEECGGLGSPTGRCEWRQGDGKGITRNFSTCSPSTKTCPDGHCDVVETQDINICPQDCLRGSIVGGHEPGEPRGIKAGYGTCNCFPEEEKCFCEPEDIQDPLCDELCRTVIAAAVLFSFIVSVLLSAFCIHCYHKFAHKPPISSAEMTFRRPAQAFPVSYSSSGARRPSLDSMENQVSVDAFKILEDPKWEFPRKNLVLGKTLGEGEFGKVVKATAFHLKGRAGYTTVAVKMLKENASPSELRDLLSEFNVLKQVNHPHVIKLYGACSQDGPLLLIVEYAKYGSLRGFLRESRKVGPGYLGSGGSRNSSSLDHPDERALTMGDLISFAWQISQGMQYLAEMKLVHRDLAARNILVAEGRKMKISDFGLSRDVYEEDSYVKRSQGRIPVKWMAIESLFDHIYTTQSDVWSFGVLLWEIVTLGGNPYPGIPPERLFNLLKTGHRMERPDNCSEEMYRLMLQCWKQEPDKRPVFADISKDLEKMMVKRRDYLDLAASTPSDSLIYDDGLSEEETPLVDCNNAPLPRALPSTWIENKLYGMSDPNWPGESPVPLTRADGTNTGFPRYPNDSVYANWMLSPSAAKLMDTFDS

[7] = target: Proto-oncogene tyrosine-protein kinase receptor Ret (Homo sapiens) (UniProt P07949); conditions: at 1 µM
[8] = system: Proto-oncogene tyrosine-protein kinase receptor Ret (Homo sapiens), P07949 [V804L]; conditions: at 0.1 µM
Sequence of Proto-oncogene tyrosine-protein kinase receptor Ret (Homo sapiens), P07949 [V804L] (P07949 whole entry V804L): as the sequence (P07949 whole entry) above, with V804L counted along it

[9] = system: Proto-oncogene tyrosine-protein kinase receptor Ret (Homo sapiens), P07949 [V804L]; conditions: at 1 µM
[10] = system: Proto-oncogene tyrosine-protein kinase receptor Ret (Homo sapiens), P07949 [Y791F]; conditions: at 0.1 µM
Sequence of Proto-oncogene tyrosine-protein kinase receptor Ret (Homo sapiens), P07949 [Y791F] (P07949 whole entry Y791F): as the sequence (P07949 whole entry) above, with Y791F counted along it

[11] = system: Proto-oncogene tyrosine-protein kinase receptor Ret (Homo sapiens), P07949 [Y791F]; conditions: at 1 µM
[12] = target: Macrophage-stimulating protein receptor (Homo sapiens) (UniProt Q04912); conditions: at 0.1 µM
[13] = target: Macrophage-stimulating protein receptor (Homo sapiens) (UniProt Q04912); conditions: at 1 µM
[14] = target: Proto-oncogene tyrosine-protein kinase ROS (Homo sapiens) (UniProt P08922); conditions: at 0.1 µM
Sequence of Proto-oncogene tyrosine-protein kinase ROS (Homo sapiens) (P08922 whole entry): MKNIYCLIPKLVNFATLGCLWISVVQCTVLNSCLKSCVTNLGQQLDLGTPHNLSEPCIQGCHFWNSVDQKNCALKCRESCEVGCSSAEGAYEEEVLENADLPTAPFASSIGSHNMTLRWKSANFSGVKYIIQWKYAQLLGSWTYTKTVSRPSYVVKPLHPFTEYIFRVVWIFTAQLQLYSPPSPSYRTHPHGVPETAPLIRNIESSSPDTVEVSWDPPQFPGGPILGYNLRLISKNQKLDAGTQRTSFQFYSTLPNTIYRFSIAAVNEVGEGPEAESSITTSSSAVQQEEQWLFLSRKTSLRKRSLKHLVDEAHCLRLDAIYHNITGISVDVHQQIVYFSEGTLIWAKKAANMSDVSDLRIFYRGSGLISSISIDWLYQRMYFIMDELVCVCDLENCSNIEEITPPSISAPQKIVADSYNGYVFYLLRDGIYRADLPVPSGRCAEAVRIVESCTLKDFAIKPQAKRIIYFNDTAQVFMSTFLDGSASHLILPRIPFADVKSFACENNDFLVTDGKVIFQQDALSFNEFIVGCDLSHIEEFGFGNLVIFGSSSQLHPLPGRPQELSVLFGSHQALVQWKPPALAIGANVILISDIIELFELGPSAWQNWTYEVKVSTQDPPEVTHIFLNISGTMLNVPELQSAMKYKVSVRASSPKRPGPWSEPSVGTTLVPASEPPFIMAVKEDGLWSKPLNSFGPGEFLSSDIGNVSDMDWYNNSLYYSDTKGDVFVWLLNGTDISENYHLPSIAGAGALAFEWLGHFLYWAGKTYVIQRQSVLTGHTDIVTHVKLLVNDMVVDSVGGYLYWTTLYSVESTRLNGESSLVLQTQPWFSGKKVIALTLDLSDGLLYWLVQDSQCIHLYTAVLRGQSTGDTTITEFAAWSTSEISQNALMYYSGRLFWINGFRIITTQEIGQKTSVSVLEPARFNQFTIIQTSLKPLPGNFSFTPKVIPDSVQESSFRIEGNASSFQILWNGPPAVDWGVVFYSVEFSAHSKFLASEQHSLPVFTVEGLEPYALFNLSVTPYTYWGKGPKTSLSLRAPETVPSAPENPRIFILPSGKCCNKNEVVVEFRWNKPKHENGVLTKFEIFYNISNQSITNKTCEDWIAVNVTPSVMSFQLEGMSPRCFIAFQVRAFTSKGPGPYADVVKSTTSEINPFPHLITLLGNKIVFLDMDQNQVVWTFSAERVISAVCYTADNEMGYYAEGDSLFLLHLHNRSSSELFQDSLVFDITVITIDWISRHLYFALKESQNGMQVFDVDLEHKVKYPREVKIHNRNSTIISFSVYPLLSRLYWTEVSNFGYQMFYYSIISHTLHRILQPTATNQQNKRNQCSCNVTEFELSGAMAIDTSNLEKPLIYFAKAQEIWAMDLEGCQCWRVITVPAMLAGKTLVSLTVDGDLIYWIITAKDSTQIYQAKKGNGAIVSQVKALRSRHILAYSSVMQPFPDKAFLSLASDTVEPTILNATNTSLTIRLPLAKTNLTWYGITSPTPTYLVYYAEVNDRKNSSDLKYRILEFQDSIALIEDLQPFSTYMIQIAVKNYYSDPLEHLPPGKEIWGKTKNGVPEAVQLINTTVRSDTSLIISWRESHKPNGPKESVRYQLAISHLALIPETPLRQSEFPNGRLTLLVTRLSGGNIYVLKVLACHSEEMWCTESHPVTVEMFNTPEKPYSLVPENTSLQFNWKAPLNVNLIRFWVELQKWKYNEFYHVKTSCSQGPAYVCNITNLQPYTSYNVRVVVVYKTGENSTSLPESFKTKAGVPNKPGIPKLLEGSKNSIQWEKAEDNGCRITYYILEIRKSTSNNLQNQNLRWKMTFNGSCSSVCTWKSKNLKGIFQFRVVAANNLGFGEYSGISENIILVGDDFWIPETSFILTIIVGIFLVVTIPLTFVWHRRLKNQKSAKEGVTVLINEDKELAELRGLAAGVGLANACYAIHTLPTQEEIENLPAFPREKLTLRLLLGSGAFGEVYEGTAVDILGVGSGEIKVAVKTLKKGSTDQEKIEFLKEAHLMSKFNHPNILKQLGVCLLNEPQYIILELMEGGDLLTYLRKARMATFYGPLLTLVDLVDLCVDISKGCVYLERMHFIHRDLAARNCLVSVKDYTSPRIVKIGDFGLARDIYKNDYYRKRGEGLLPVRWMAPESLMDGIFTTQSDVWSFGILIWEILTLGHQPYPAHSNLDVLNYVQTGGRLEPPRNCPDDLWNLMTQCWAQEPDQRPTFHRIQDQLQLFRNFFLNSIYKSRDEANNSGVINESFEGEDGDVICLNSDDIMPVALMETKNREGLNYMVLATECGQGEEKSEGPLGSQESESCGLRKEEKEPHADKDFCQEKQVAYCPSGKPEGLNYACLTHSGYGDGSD

[15] = target: Proto-oncogene tyrosine-protein kinase ROS (Homo sapiens) (UniProt P08922); conditions: at 1 µM
[16] = target: Proto-oncogene tyrosine-protein kinase Src (Homo sapiens) (UniProt P12931); conditions: at 0.1 µM
[17] = target: Proto-oncogene tyrosine-protein kinase Src (Homo sapiens) (UniProt P12931); conditions: at 1 µM
[18] = target: Tyrosine-protein kinase Srms (Homo sapiens) (UniProt Q9H3Y6); conditions: at 0.1 µM
Sequence of Tyrosine-protein kinase Srms (Homo sapiens) (Q9H3Y6 whole entry): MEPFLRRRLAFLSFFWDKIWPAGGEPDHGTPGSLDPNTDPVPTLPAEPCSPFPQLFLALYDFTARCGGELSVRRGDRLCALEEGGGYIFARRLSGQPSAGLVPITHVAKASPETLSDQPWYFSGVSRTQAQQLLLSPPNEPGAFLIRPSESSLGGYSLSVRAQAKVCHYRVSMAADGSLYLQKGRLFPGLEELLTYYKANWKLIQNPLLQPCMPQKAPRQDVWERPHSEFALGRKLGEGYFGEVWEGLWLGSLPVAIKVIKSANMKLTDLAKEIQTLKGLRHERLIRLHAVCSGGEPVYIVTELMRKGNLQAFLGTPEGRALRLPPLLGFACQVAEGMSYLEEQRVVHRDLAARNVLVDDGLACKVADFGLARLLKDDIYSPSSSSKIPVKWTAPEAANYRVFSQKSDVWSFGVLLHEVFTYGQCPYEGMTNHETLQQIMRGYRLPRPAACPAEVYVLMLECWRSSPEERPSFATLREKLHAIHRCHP

[19] = target: Tyrosine-protein kinase Srms (Homo sapiens) (UniProt Q9H3Y6); conditions: at 1 µM
[20] = target: Tyrosine-protein kinase SYK (Homo sapiens) (UniProt P43405); conditions: at 0.1 µM;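 also: reported percentages are mean inhibition values for SYK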

Sequence of Platelet-derived growth factor receptor beta (Homo sapiens) (P09619 whole entry): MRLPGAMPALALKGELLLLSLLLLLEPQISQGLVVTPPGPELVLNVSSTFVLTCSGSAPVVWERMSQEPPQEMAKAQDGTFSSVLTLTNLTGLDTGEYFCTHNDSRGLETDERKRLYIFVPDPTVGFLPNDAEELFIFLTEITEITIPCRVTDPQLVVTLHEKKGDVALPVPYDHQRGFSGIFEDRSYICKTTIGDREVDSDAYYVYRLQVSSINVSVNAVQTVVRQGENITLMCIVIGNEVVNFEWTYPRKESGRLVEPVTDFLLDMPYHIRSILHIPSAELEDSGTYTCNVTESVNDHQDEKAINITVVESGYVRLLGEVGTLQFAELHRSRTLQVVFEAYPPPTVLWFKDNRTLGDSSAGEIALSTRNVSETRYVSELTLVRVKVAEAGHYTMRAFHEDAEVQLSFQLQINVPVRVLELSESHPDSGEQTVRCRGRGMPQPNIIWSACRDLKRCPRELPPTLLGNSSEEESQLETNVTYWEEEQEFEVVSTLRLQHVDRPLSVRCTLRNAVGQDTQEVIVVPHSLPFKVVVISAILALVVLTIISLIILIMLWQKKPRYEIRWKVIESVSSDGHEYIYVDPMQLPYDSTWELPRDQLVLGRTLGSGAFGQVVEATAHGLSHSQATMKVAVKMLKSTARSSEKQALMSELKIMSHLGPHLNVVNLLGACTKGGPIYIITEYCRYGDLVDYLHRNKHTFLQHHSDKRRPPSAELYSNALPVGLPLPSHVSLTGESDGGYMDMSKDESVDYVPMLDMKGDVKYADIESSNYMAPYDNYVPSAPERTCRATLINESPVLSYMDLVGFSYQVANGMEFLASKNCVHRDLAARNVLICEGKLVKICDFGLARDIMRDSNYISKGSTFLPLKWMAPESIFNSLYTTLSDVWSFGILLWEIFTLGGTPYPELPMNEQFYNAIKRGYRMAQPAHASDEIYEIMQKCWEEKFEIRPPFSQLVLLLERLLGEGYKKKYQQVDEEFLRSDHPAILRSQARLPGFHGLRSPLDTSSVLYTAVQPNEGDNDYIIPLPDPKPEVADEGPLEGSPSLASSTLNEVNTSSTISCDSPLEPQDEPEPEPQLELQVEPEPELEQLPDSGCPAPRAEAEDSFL

Compound	inhibition [1] [%]	inhibition [2] [%]	inhibition [3] [%]	inhibition [4] [%]	inhibition [5] [%]	inhibition [6] [%]	inhibition [7] [%]	inhibition [8] [%]	inhibition [9] [%]	inhibition [10] [%]	inhibition [11] [%]	inhibition [12] [%]	inhibition [13] [%]	inhibition [14] [%]	inhibition [15] [%]	inhibition [16] [%]	inhibition [17] [%]	inhibition [18] [%]	inhibition [19] [%]	inhibition [20] [%]
Cc1ccc2c(-c3ccnc(Nc4ccc5c(c4)OCCO5)n3)c(-c3ccc(C(F)(F)F)cc3)nn2n1	4.63	-1.35	-0.65	-0.75	2.42	-1.02	3.09	0.74	1.64	1.62	5.72	-0.07	4.33	1.22	2.46	1.69	5.52	-0.03	0.07	-0.8
CN(C)c1cc2c(Nc3ccc4c(cnn4Cc4ccccc4)c3)ncnc2cn1	7.75	1.92	2.5	4.48	5.1	1.87	13.6	3.56	0.35	5.78	34.4	1.53	0.62	2.34	2.03	3.91	13.1	-0.2	1.29	0.89
O=S(=O)(CCOCc1ccc(-c2ccc3ncnc(Nc4ccc(OCc5cccc(F)c5)c(Cl)c4)c3c2)o1)c1ccccc1	7.33	1.09	0.79	4.11	8.55	5.25	5.38	6.3	10.1	7.95	7.27	3.62	1.46	2.65	3.57	0.66	0.4	-1.31	-2.52	1.93
CS(=O)(=O)Nc1cccc(-c2ccc3c(NC(=O)C4CC4)n[nH]c3c2)c1	7.8	0.86	0.42	2.77	3.01	-0.07	15.4	-3.08	-1.31	1.94	-0.36	-6.3	-6.45	3.6	2.79	1.2	4.09	1.35	-2.43	-1.34
CN(C)CCCn1c(-c2nonc2N)nc2cnccc21	11.6	2.2	1.55	9.44	4.55	7.25	8.04	1.93	2.02	2.47	8.31	1.31	3.53	5.53	4.62	2.96	6.8	-0.98	-4.16	-4.3
NC(=O)c1sc(-n2cnc3ccccc32)cc1OCc1ccccc1Br	14.4	2.57	3.29	7.34	6.52	9.37	12.7	3.43	5.79	5.9	15.3	9.12	9.57	7.48	10.1	7.25	12.9	-2.72	-2.44	0.26
N#Cc1c(NC(=O)c2ccccc2F)sc2c1CCCC2	3.62	-0.85	-1.09		-8.67	-2	3.21	0.24	2.29	-0.3	1.78	-0.97	-3.33	1.04	0.32	-4.11	-4.48	2.55	1.79	0.7
OCc1ccc(-c2nc(-c3ccccn3)c(-c3ccc4c(c3)OCO4)[nH]2)cc1	11	2.25	2.05	12	13.1	4.72	4.99	4.41	1.05	12.3	6.59	-1.95	-0.55	6.84	8.11	-0.99	10.6	0.43	-1.19	-7.53
COc1cc2ncn(-c3cc(OCc4ccccc4S(C)(=O)=O)c(C#N)s3)c2cc1OC	78.1	3.38	4.36	12	25.6	18.2	63.7	11.3	53.6	23.2	59.1	-3.29	8.3	27.4	68.7	3.54	50.1	2.07	26.9	-8.27
Cc1nc(-c2ccccc2)n2nc(NCCCN3CCOCC3)ncc12	5.95	3.57	2.61	1.99	10.1	0.76	6.88	2.64	7.97	4.35	4.86	2.7	-3.01	4.45	2.41	6.46	6.81	2.65	2.27	1.44
Cc1ccc(NC(=O)CC2CC2)cc1-c1ccc(C(=O)NCC2CC2)cc1	8.86	2.5	2.58	5.55	9.67	4.79	9.25	2.68	10	7.7	28.8	-0.78	1.45	4.69	8.56	4.43	8.28	0.3	5.61	-2.32
Cc1ccc2c(c1)/C(=N/Nc1ccc(S(N)(=O)=O)cc1)C(=O)N2	31.7	-0.61	0.7	1.76	0.28	3.85	18.8	7.64	35.4	8.06	18.2	-3.95	-1.57	2.42	4.27	0.59	6.44	-1.38	-2.68	2.17
NS(=O)(=O)c1ccc(-c2cc3ccncc3cc2OCc2ccccc2)cc1	8.53	2	1.07	7.81	13.4	2.04	8.69	2.23	5.47	5.72	8.79	3.44	8.77	5.03	11	-0.21	6.83	0.62	1.62	2.96
C[C@@H](Oc1cc(-n2cnc3ccc(OCC4CCN(C)CC4)cc32)sc1C(N)=O)c1ccccc1C(F)(F)F	81.5	-0.4	0.5	-2.32	6.22	2.63	11.6	2.09	18.5	1.2	18.4	-0.38	9.36	0.2	7.21	-1.27	21.3	1.72	2.5	0.48
CCn1c(-c2nonc2N)nc2ccc(F)cc21	4.28	2.61	1.89			6.24	5.07	3.33	15.8	6.33	11.3	0.5	6.19	5.7	8.6	4.3	9.9	-2.63	-0.49	3.17
Nc1nccc(-c2c(-c3ccc(F)cc3)nn3cc(C(F)(F)F)ccc23)n1	2.13	-1.38	1.04			2.76	-0.03	0.95	0.97	-0.45	3.56	1.05	-2.78	4.58	2.24	1.35	1.39	0.31	-1.94	-0.75
Cc1ccc(Nc2ccnc(Nc3cccc(C(N)=O)c3)n2)cc1O	79.7	48.6	87.6	9.71	47.8	73.5	85.7	11.7	49.7	74.6	88.7	0.19	13.3	17.4	61.4	78.3	90.7	10.8	41	-7.65
CCS(=O)(=O)c1ccc(OC)c(Nc2ncc(-c3cccc(OC)c3)o2)c1	74.8	4.05	26.9	6.52	10.9	21.9	68.5	7.11	44.1	22.6	67.1	3.89	3.42	9.78	43.3	30.7	79.4	2.74	30.6	-0.11
NS(=O)(=O)c1ccc(N/N=C2\C(=O)Nc3ccc(Cl)cc32)cc1	36.7	1.76	1.45	6.41	14	-0.09	14.5	8.27	41.6	2.06	22.3	3.12		4.68	4.73	-2.96	14.1	0.76	0.2	-0.57
NS(=O)(=O)c1cccc(-c2cc3ccncc3cc2OCc2ccccc2)c1	11.8	3.66	1.68			6.15	14.3	6.02	14.3	12.6	18	3.72	-2.44	10.8	17.1	5.87	11.2	-1.16	-2.93	-6.65
COC(=O)c1cncc(/C=C/c2c(C)cc(O)cc2C)c1	36.7	2.26	6.54	9.3	10.1	2.45	5.3	2.74	7.8	0.65	15.2	-3.36	7.09		6.7	11.8	38.2	0.39	12.7	-5.74
COc1cc2ncnc(Nc3ccc4c(cnn4Cc4ccccc4)c3)c2cc1OC	6.26	1.94	6.16	6.05	9.57	8.77	28.6	3.73	9.3	9.71	40	3.2	2.02	6.51	4.63	10.1	41.8	0.35	4.63	4.44
ON=C1CCc2cc(-c3nc(C4CCNCC4)[nH]c3-c3ccncc3)ccc21	23.3	2.38	-1.06	1.86	1.17	1.22	7.25	6.18	-3.85	1.94	8.46	-6.87	1.8	1.07	2.47	2.03	0.66	0	-2.67	2.82
Cc1cc(Cl)cc2c1NC(=O)C2=NNc1ccc(S(N)(=O)=O)cc1	6.52	1.54	3.32			2.45	-0.28	3.83	7.51	-0.41	11	0.92	0.34	2.22	3.14	5.04	5.85	-1.17	-2.07	-4.26
CCOc1nccc2c1nc(-c1nonc1N)n2CC	20.2	1.66	-0.64	5.11	7.29	5.47	12.3	8.5	20.2	9.76	28.7	10	5.31	5.15	11.8		5.71	3.59	5.69	1.77
Nc1nccc(C#Cc2cncnc2Nc2ccc(OCc3cccc(F)c3)c(Cl)c2)n1	11.6	2.59	0.85	8.24	14.2	1.17	5.76	10.1	15	4.88	10.5	-0.99	9.09	7.35	16.2	0.36	7.62	0.29	-3.68	-6.1
FC(F)(F)c1ccc(-c2nn3ncccc3c2-c2ccnc(Nc3ccc4c(c3)OCCO4)n2)cc1	17.4	1.38	2.35	2.83	1.96	8.08	29.2	9.12	14.3	8.67	43.9	11.8	0.63	7.87	9.43	0.84	15.8	8.49	8.73	3.37
